Compounds without any hit were thinned out: in the full panel of roughly 83,000, 20% have a hit.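 The test compound was applied at a single concentration to cells in 96-well plates for 48 hours, and percent growth was recorded.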 Values without a mark were called inactive. Active and inactive are the calls of the source. How the source made its calls: active means growth percent below 10; inactive means the rest.

Among the test systems are SR leukemia; RPMI-8226 leukemia; OVCAR-8 ovarian; OVCAR-5 ovarian; OVCAR-4 ovarian; SK-OV-3 ovarian; IGROV1 ovarian; OVCAR-3 ovarian; HS 578T breast; NCI/ADR-RES ovarian; T-47D breast; BT-549 breast; MDA-MB-435 melanoma; SW-620 colon; MCF7 breast; HCT-116 colon; HCC-2998 colon; KM12 colon.
Test in all cases: NCI-60 one-dose screen, 48 h (100 = growth as untreated, 0 = no growth, -100 = all killed)
What all share (conditions): 10 µM unless noted

With `COc1cc(C#N)cc(OC)c1OCCN(CCOc1c(OC)cc(C#N)cc1OC)S(=O)(=O)c1ccc(C)cc1`, the growth is 106% in the assay with SR leukemia; 90.6% in the assay with RPMI-8226 leukemia; 54.1% in the assay with OVCAR-8 ovarian; 108% in the assay on OVCAR-5 ovarian; 107% with OVCAR-4 ovarian; 119% in the assay on SK-OV-3 ovarian. Also, the growth in the assay with IGROV1 ovarian is 77.3%; with OVCAR-3 ovarian it was 118%; with HS 578T breast, 99%; in the assay with NCI/ADR-RES ovarian it was 95.9%; in the assay on T-47D breast it was 96.3%; with BT-549 breast, 107%. For the same compound, the growth was 114% with MDA-MB-435 melanoma; 99.6% in the assay with SW-620 colon; 108% in the assay on MCF7 breast; 81.6% in the assay with HCT-116 colon; 94.8% with HCC-2998 colon; 108% with KM12 colon.

Consider `CNCCCn1c2c(c3ccc([N+](=O)[O-])cc3c1=O)C(=O)c1cc(OC)cnc1-2`, for which the growth with SR leukemia was 2.17% (active); with RPMI-8226 leukemia, -25.9% (active); in the assay with OVCAR-8 ovarian, -14.9% (active); in the assay on OVCAR-5 ovarian it was 1.76% (active); in the assay with OVCAR-4 ovarian it was -25.9% (active); in the assay with SK-OV-3 ovarian, -15.8% (active). Besides, the growth with IGROV1 ovarian is 0.722% (active); with OVCAR-3 ovarian, -45.1% (active); in the assay with HS 578T breast it was 15.6%; in the assay on NCI/ADR-RES ovarian, -28.8% (active); with T-47D breast, -7.15% (active); with BT-549 breast it was -25.6% (active). The growth with MDA-MB-435 melanoma was -76.7% (active); in the assay on SW-620 colon, -34.1% (active); with MCF7 breast, 0.912% (active); in the assay with HCT-116 colon, -53.9% (active); with HCC-2998 colon, 11.1%; in the assay on KM12 colon, -4.18% (active).

On to `COc1cc2c(=O)n(CC3CCCCC3)c3c4cc[nH]c4ncc3c2cc1OC`, for which the growth in the assay on SR leukemia is 6.22% (active); in the assay on RPMI-8226 leukemia, 34.5%; with OVCAR-8 ovarian, 26.9%; in the assay with OVCAR-5 ovarian, 52.3%; in the assay with OVCAR-4 ovarian it was 19.3%; in the assay with SK-OV-3 ovarian, 47.7%. Besides, the growth is 23.6% with IGROV1 ovarian; 38.7% in the assay with OVCAR-3 ovarian; -4.62% (active) in the assay with HS 578T breast; 33.8% in the assay on NCI/ADR-RES ovarian; 44.9% in the assay on T-47D breast; 55.3% in the assay on MDA-MB-435 melanoma. The growth is 30.3% in the assay with SW-620 colon; 19.8% in the assay on MCF7 breast; 28.9% with HCT-116 colon; 62.3% with HCC-2998 colon; 19% in the assay with KM12 colon.

As to `Cc1cc(OCc2ccc(C(F)(F)F)cc2)c2c(c1)C(=O)C=C(NCCN1CCCC1)C2=O`, the growth was -11.6% (active) with SR leukemia; 29.9% with RPMI-8226 leukemia; 72.3% in the assay with OVCAR-8 ovarian; 87.9% with OVCAR-5 ovarian; 68% in the assay on OVCAR-4 ovarian; 103% with SK-OV-3 ovarian. The growth was 74.8% in the assay with IGROV1 ovarian; 83.9% in the assay with OVCAR-3 ovarian; 85% in the assay with HS 578T breast; 81.1% in the assay on NCI/ADR-RES ovarian; 42.8% in the assay with T-47D breast; -23.5% (active) with MDA-MB-435 melanoma. In addition, the growth in the assay on SW-620 colon is 74.7%; in the assay with MCF7 breast it was 31%; in the assay on HCT-116 colon, 19.6%; with HCC-2998 colon, 15.2%; with KM12 colon, 79.1%.

`C=C1C(=O)O[C@H]2[C@H]1CC/C(Cn1cc(Cc3c[nH]c4ccccc34)nn1)=C\CC[C@@]1(C)O[C@@H]21`: the growth in the assay on SR leukemia is -5.78% (active); in the assay on RPMI-8226 leukemia, -26% (active); in the assay on OVCAR-8 ovarian, 0.832% (active); with OVCAR-5 ovarian, 76.2%; in the assay on OVCAR-4 ovarian it was 43.8%; in the assay with SK-OV-3 ovarian, 97.1%. The growth with IGROV1 ovarian is 40.2%; with OVCAR-3 ovarian it was -28.3% (active); in the assay with HS 578T breast it was 73.5%; in the assay with NCI/ADR-RES ovarian, 85.8%; in the assay on T-47D breast, 1.32% (active); in the assay on BT-549 breast, 44.2%. For the same compound, the growth is 13.6% in the assay with MDA-MB-435 melanoma; -58.7% (active) with SW-620 colon; -61.2% (active) in the assay with MCF7 breast; -89.5% (active) in the assay with HCT-116 colon; 61.5% with HCC-2998 colon; 67.2% in the assay on KM12 colon.

On to `C=C1C(=O)O[C@H]2[C@H]1CC/C(Cn1cc(Cn3ccc4ccccc43)nn1)=C\CC[C@@]1(C)O[C@@H]21`, for which the growth in the assay on SR leukemia is -18.4% (active); with RPMI-8226 leukemia, -34.6% (active); with OVCAR-8 ovarian, 11%; in the assay with OVCAR-5 ovarian it was 71.5%; in the assay with OVCAR-4 ovarian, 45.4%; in the assay with SK-OV-3 ovarian, 101%. Moreover, the growth was 47.8% in the assay with IGROV1 ovarian; -59.7% (active) in the assay with OVCAR-3 ovarian; 69.4% in the assay with HS 578T breast; 77.9% in the assay with NCI/ADR-RES ovarian; -17.9% (active) with T-47D breast; 58.7% in the assay on BT-549 breast. In addition, the growth in the assay with MDA-MB-435 melanoma is 19.9%; in the assay with SW-620 colon, -77.1% (active); in the assay on MCF7 breast, -73.9% (active); in the assay with HCT-116 colon, -89.5% (active); in the assay on HCC-2998 colon, 69%; with KM12 colon it was 66.5%.

As to `Clc1nc(Cl)c2c3c(sc2n1)CCCC3`, the growth in the assay on SR leukemia was -36.4% (active); with RPMI-8226 leukemia, 1.89% (active); in the assay with OVCAR-8 ovarian it was 39.8%; with OVCAR-5 ovarian, 96.5%; with OVCAR-4 ovarian, 44.1%; in the assay on SK-OV-3 ovarian, 107%. Further, the growth was 38.4% with IGROV1 ovarian; -35.9% (active) in the assay on OVCAR-3 ovarian; 76.2% in the assay on HS 578T breast; 99.7% with NCI/ADR-RES ovarian; 38.4% in the assay on T-47D breast; 13.3% with BT-549 breast. The growth with MDA-MB-435 melanoma is 49.3%; in the assay on SW-620 colon it was 34.3%; in the assay with MCF7 breast, 30.7%; with HCT-116 colon it was 12.5%; in the assay with HCC-2998 colon it was 97.6%; in the assay on KM12 colon, 74.2%.

For `COc1c(C2CC(=O)Nc3c2cnn3Cc2ccco2)cc2c(c1OC)OCO2` (stereo unspecified), the growth was 2.13% (active) with SR leukemia; -1.94% (active) with RPMI-8226 leukemia; 18% with OVCAR-8 ovarian; 40.8% with OVCAR-5 ovarian; 39.2% in the assay with OVCAR-4 ovarian; -9.03% (active) in the assay on SK-OV-3 ovarian. Also, the growth in the assay with IGROV1 ovarian was 52.8%; in the assay with OVCAR-3 ovarian it was -35.9% (active); in the assay on HS 578T breast it was 30.4%; with NCI/ADR-RES ovarian, 4.88% (active); with T-47D breast it was 55.6%; in the assay with BT-549 breast it was 8.74% (active). In addition, the growth in the assay on MDA-MB-435 melanoma was -58.4% (active); with SW-620 colon, 23%; with MCF7 breast it was 12.8%; in the assay with HCT-116 colon, 12.8%; with KM12 colon, 16.8%.

These data come from PubChem BioAssay (NCI).
